Measurements from the supplement of paper PMC9262897, “Low-cost anti-mycobacterial drug discovery using engineered E. coli” (Nature Communications, 2022).
Structures can show the parent of a compound that is named as a salt. ± gives the standard deviation of the averaged measurements.

Assays:
Experiment in all cases: growth (OD600 after 10 h); higher = more growth (less inhibition)
[1] = test system: E. coli TESEC Alr+ wild-type control; conditions: compound 0.1 mM; raw OD600 reference: median of DMSO wells 0.241, cell-free background 0.041
Description: (§1)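 TESEC Mtb Alr E. coli, or the Alr+ wild-type control, in 384-well plates with Prestwick library compounds at 0.1 mM and 1% DMSO, across arabinose induction levels of 1E3 to 1E7 nM. Growth is read as OD600 after 10 h at 37 °C in triplicate biological replicates.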

[2] = test system: E. coli TESEC Mtb Alr; conditions: compound 0.1 mM
Description: as §1

[3] = test system: E. coli TESEC Mtb Asd; conditions: compound 0.1 mM
Description: (§2)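 TESEC E. coli strains in which the native enzyme is deleted and replaced by arabinose-inducible Mtb Asd, DapB, CysH or TrpD, each grown in its selective medium. Strains were screened against the Prestwick library at 0.1 mM and 1% DMSO in 384-well format at low and high arabinose induction. Growth is read as OD600 after 10 h in triplicate.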

[4] = test system: E. coli TESEC Mtb DapB; conditions: compound 0.1 mM
Description: as §2

[5] = test system: E. coli TESEC Mtb Alr; conditions: compound 0.1 mM; remark: listed apart in the source
Description: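 TESEC Mtb Alr E. coli (ΔaraC ΔtolC ΔentC Δalr ΔdadX, arabinose-inducible Mtb Alr) or the Alr+ wild-type control strain, grown in defined M9-fructose medium without D-alanine in 96-well plates with Prestwick library compounds at 0.1 mM and 1% DMSO. Low Alr induction is 0.1 µM arabinose and high induction is 10 mM arabinose.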

[6] = arabinose 1000 nM, raw OD600 reference: median of DMSO wells 0.294, cell-free background 0.041
[7] = arabinose 10000 nM, raw OD600 reference: median of DMSO wells 0.264, cell-free background 0.041
[8] = arabinose 100000 nM, raw OD600 reference: median of DMSO wells 0.201, cell-free background 0.041
[9] = arabinose 1000000 nM, raw OD600 reference: median of DMSO wells 0.193, cell-free background 0.041
[10] = arabinose 10000000 nM, raw OD600 reference: median of DMSO wells 0.146, cell-free background 0.041
[11] = arabinose induction (level): High, raw OD600 reference: median of DMSO wells 0.331, cell-free background 0.041
[12] = arabinose induction (level): Low, raw OD600 reference: median of DMSO wells 0.417, cell-free background 0.041
[13] = arabinose induction (level): High, raw OD600 reference: median of DMSO wells […], cell-free background 0.041
[14] = arabinose induction (level): Low, raw OD600 reference: median of DMSO wells 0.227, cell-free background 0.041
[15] = arabinose 100 nM, raw OD600 reference: median of DMSO wells 0.413, cell-free background 0.052
[16] = arabinose 10000000 nM, raw OD600 reference: median of DMSO wells […], cell-free background 0.052

Row | Compound | growth [1] | growth [2, 6] | growth [2, 7] | growth [2, 8] | growth [2, 9] | growth [2, 10] | growth [3, 11] | growth [3, 12] | growth [4, 13] | growth [4, 14] | growth [5, 15] | growth [5, 16]
1 | Cc1cc2cc3c(C)cc(=O)oc3c(C)c2o1 [Trioxsalen] | 0.253 ± 0.0068 | 0.312 ± 0.0079 | 0.258 ± 0.008 | 0.192 ± 0.0079 | 0.161 ± 0.0053 | 0.1653 ± 0.0007 | 0.454 ± 0.015 | 0.423 ± 0.0095 | 0.231 ± 0.032 | 0.237 ± 0.012 | 0.4096 ± 0.0037 | 0.324 ± 0.024
2 | OCCN1CCN(CCCN2c3ccccc3C=Cc3ccccc32)CC1 [Opipramol dihydrochloride] | 0.142 ± 0.003 | 0.271 ± 0.023 | 0.245 ± 0.0065 | 0.179 ± 0.0079 | 0.0873 ± 0.0083 | 0.137 ± 0.003 | 0.16 ± 0.019 | 0.276 ± 0.024 | 0.199 ± 0.027 | 0.218 ± 0.04 | 0.407 ± 0.006 | 0.298 ± 0.0042
3 | Fc1ccc([C@@H]2CCNC[C@H]2COc2ccc3c(c2)OCO3)cc1 [Paroxetine Hydrochloride] | 0.178 ± 0.0068 | 0.172 ± 0.01 | 0.2021 ± 0.0013 | 0.129 ± 0.0033 | 0.05573 ± 0.00035 | 0.0552 ± 0.0014 | 0.133 ± 0.0029 | 0.176 ± 0.0037 | 0.172 ± 0.027 | 0.178 ± 0.0082 | 0.384 ± 0.0066 | 0.134 ± 0.073
4 | COc1ccccc1Oc1c(NS(=O)(=O)c2ccc(C(C)(C)C)cc2)nc(-c2ncccn2)nc1OCCO [Bosentan] | 0.227 ± 0.0037 | 0.253 ± 0.0068 | 0.269 ± 0.014 | 0.276 ± 0.011 | 0.103 ± 0.0025 | 0.147 ± 0.0018 | 0.253 ± 0.045 | 0.335 ± 0.065 | 0.177 ± 0.022 | 0.247 ± 0.051 | 0.417 ± 0.0042 | 0.237 ± 0.015
5 | OCCOCCN1CCN(C2=Nc3ccccc3Sc3ccccc32)CC1 [Quetiapine hemifumarate] | 0.158 ± 0.01 | 0.25 ± 0.0048 | 0.255 ± 0.0044 | 0.203 ± 0.026 | 0.121 ± 0.0057 | 0.151 ± 0.0081 | 0.162 ± 0.024 | 0.361 ± 0.016 | 0.174 ± 0.013 | 0.187 ± 0.021 | 0.396 ± 0.0062 | 0.289 ± 0.0089
6 | COc1ccc2c(c1)c(CC(=O)O)c(C)n2C(=O)c1ccc(Cl)cc1 [Indomethacin] | 0.141 ± 0.0034 | 0.186 ± 0.008 | 0.2 ± 0.0069 | 0.124 ± 0.0036 | 0.0963 ± 0.0012 | 0.105 ± 0.0024 | 0.172 ± 0.017 | 0.196 ± 0.036 | 0.156 ± 0.0079 | 0.214 ± 0.073 | 0.366 ± 0.032 | 0.143 ± 0.0065
7 | O=C1OC(CN2CCOCC2)CN1/N=C/c1ccc([N+](=O)[O-])o1 (stereo unspecified) [Furaltadone hydrochloride] | 0.04157 ± 0.00012 | 0.0421 ± 0.002 | 0.0409 ± 0.0001 | 0.04173 ± 5.8e-05 | 0.0404 ± 0.00046 | 0.0427 ± 0.0014 | 0.0534 ± 0.0031 | 0.0559 ± 0.0011 | 0.0577 ± 0.0081 | 0.0529 ± 0.00068 | 0.0601 ± 0.0022 | 0.0562 ± 0.0033
8 | CC=CC(=O)N(CC)c1ccccc1C [Crotamiton] | 0.242 ± 0.01 | 0.329 ± 0.028 | 0.269 ± 0.014 | 0.236 ± 0.014 | 0.181 ± 0.0031 | 0.158 ± 0.017 | 0.473 ± 0.015 | 0.467 ± 0.02 | 0.236 ± 0.053 | 0.235 ± 0.03 | 0.4 ± 0.02 | 0.32 ± 0.0055
9 | CN(C)CCOC(c1ccccc1)c1ccccc1.Cn1c(=O)c2[nH]c(Cl)nc2n(C)c1=O [Dimenhydrinate] | 0.213 ± 0.0024 | 0.255 ± 0.012 | 0.226 ± 0.0081 | 0.174 ± 0.011 | 0.134 ± 0.01 | 0.133 ± 0.0031 | 0.261 ± 0.044 | 0.342 ± 0.12 | 0.174 ± 0.0038 | 0.197 ± 0.014 | 0.402 ± 0.008 | 0.319 ± 0.0044
10 | CCOC(=O)[C@H](CCc1ccccc1)N[C@H]1CCc2ccccc2N(CC(=O)O)C1=O [Benazepril HCl] | 0.245 ± 0.011 | 0.044 ± 0.0065 | 0.0504 ± 0.011 | 0.253 ± 0.023 | 0.173 ± 0.0047 | 0.1615 ± 0.0012 | 0.293 ± 0.042 | 0.36 ± 0.066 | 0.198 ± 0.0085 | 0.24 ± 0.038 | 0.0476 ± 0.0029 | 0.331 ± 0.015
11 | O=C1c2c(O)cccc2Cc2cccc(O)c21 [Anthralin] | 0.161 ± 0.0039 | 0.159 ± 0.018 | 0.169 ± 0.017 | 0.205 ± 0.0082 | 0.151 ± 0.0087 | 0.182 ± 0.0047 | 0.22 ± 0.013 | 0.306 ± 0.13 | 0.246 ± 0.017 | 0.229 ± 0.051 | 0.29 ± 0.034 | 0.239 ± 0.03
12 | Clc1ccccc1CN1CCc2sccc2C1 [Ticlopidine hydrochloride] | 0.0758 ± 0.011 | 0.0555 ± 0.015 | 0.0438 ± 0.0013 | 0.0705 ± 0.024 | 0.0437 ± 0.00091 | 0.0565 ± 0.0013 | 0.236 ± 0.03 | 0.323 ± 0.07 | 0.195 ± 0.0059 | 0.23 ± 0.029 | 0.345 ± 0.085 | 0.06587 ± 0.00038
13 | CC1=C(/C=C/C(C)=C/C=C/C(C)=C\C(=O)O)C(C)(C)CCC1 [Isotretinoin] | 0.245 ± 0.0032 | 0.274 ± 0.016 | 0.24 ± 0.0073 | 0.218 ± 0.012 | 0.11 ± 0.0034 | 0.15 ± 0.004 | 0.328 ± 0.098 | 0.365 ± 0.073 | 0.185 ± 0.018 | 0.195 ± 0.014 | 0.438 ± 0.0094 | 0.251 ± 0.014
